Where “and” joins values, the source holds several entries; their conditions need not be identical. Identical values can stand only once. Records with an inconclusive call do not appear. Where a structure was tested more than once in an assay, its records may differ in their call. Calls of active or inactive are those of the source. Unless noted, calls come from the whole dose curve; as a rule, active = well fitted curve in the direction sought with a large enough effect; inconclusive = small, poorly fitted or top-dose-only effect, or another doubt; inactive = no such curve, though single readings can be large; an effect the other way counts as inactive or inconclusive.

Experiment [1] deals with Guanine nucleotide-binding protein G(i) subunit alpha-1 (Homo sapiens) (UniProt P63096). Put plainly: qHTS Assay for Inhibitors of RGS12 GoLoco Motif Activity (Green Fluorophore) (AID 879).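 Note: 0% = labeled peptide with Gαi1 and full inhibition = labeled peptide alone without protein; negative values mean loss of peptide binding seen as reduced polarization.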 In outline: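 A drop in FITC polarization marked displacement of the FITC-tagged RGS12 GoLoco peptide (10 nM) from Gαi1 (50 nM). Compounds were incubated 10 min at room temperature in Tris pH 7.5 buffer containing 150 mM NaCl, 0.1 mM GDP and 0.05% NP40; unlabeled peptide titration served as control.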
For orientation: Quantitative high-throughput screening tests each substance at several concentrations.

Experiment [2] concerns the target Cytochrome P450 3A4 (Homo sapiens) (UniProt P08684). Nature of the experiment: qHTS Assay for Activators of Cytochrome P450 3A4 (AID 885). Note: nearly all actives have a fitted effect of over 65% in size. In outline:
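Luminescent readout of luciferin formed from 25 uM Luciferin-PPXE (KM level) by 20 nM CYP3A4 in 200 mM KPO4, with 60 min NADPH-driven reaction at room temperature after 10 min compound exposure. Ketoconazole (57 uM) defined 100% inhibition.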

The target of experiment [3] is Cytochrome P450 2D6 (Homo sapiens) (UniProt P10635). Put plainly: qHTS Assay for Inhibitors and Substrates of Cytochrome P450 2D6 (AID 891). Note: nearly all actives have a fitted effect of over 60% in size. Note: potency is the fitted concentration of half-maximal effect. The essentials:
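Luminescent read-out of luciferin formed by 5 nM human CYP2D6 demethylating 30 uM Luciferin-ME EGE (Km level) over 60 min at room temperature after NADPH regeneration addition. Data normalized to full inhibition by 1.43 uM quinidine.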

Experiment [4] can be described thus: Confirmation and Secondary Assay for Modulators of Hemoglobin Beta Chain Splicing at IVS2 654 locus (AID 910).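 Note: per-well total GFP intensity by laser scanning cytometry after 2-day treatment; % of control where 0% means no effect.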 The essentials: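 HeLa cells stably carrying EGFP interrupted by mutant beta-globin IVS2-654 intron (CMV-driven) were treated with compound for 2 days at 37C; corrected splicing was scored as total peak GFP intensity per well (488 nm excitation, 500-520 nm emission).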

The target in experiment [5] is Cytochrome P450 2C9 (Homo sapiens) (UniProt P11712). Nature of the experiment: qHTS Assay for Inhibitors and Substrates of Cytochrome P450 2C9 (AID 883). Note: nearly all actives have a fitted effect of over 60% in size. Note: potency is the fitted concentration of half-maximal effect. In outline:
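CYP2C9 deoxyluciferin hydroxylation, 37C, 60 min with NADPH regeneration; 10nM enzyme, 100uM Luciferin-H (KM). Glo detection reagent stopped reaction; luminescence normalized to sulphaphenazole (57uM) full inhibition.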

Experiment [6] in a line: qHTS Assay for Identification of Small Molecule Antagonists for NFkB Signaling Pathway (AID 895; active = well fitted inhibition curve with a large enough effect in the signal ratio, with a control signal flat, not every such curve was filed as active; the % refers to the signal ratio; note: % is set by controls: 0 for no effect and ±100 for the full control effect). The essentials:
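NFkB-bla ME-180 cervical carcinoma cells with beta-lactamase reporter under NFkB response element; compounds added, then TNF alpha at 10 pM final (EC50), 5 h at 37 C. LiveBLAzer substrate 2 h, room temperature; emission 460/530 nm at 405 nm excitation.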

The nature of experiment [7]: Cellular Toxicity (caspase-3) Jurkat (AID 655).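 Note: cells exposed to compound for 16 h at 37 °C before reading.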 The essentials: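 Jurkat cells (5000/well) in complete medium exposed 16 h at 37 C; caspase-3/7 activity read by Caspase-Glo luminescence after 20 min at room temperature. Normalized to DMSO and 100 uM tamoxifen; AC50 from Hill fits.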
A short description of experiment [8]: Cellular Toxicity (caspase-3) HUV-EC-C (AID 656). In outline:
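HUV-EC-C cells (1000/well) in complete medium, compound-treated 16 h at 37 °C; caspase-3/7 activity read by Caspase-Glo 3/7 luminescence. Normalized to DMSO (basal) and 100 uM tamoxifen (100%); AC50 from Hill-equation concentration-response fits.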

The nature of experiment [9]: Cellular Toxicity (caspase-3) SHSY5Y (AID 657). The essentials:
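SH-SY5Y human neuroblastoma cells, 1500/well, exposed to compound for 16 hours at 37 °C in complete medium. Caspase-3/7 activity read by Caspase-Glo luminescence after 1 hr at room temperature, normalized to DMSO and 10 uM staurosporine; AC50 from Hill fit.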

The nature of experiment [10]: Cellular Toxicity (caspase-3) BJ (AID 658).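 Note: 0% = DMSO basal and 100% = 10 µM staurosporine.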 The essentials: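 Plated BJ cells (1000/well) rested 5 hr, received compound for 16 hr at 37 °C, then Caspase-Glo 3/7 reagent for 1 hr at room temperature before luminescence reading.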
Experiment [11] can be described thus: Cellular Toxicity (caspase-3) MRC-5 (AID 659).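 Note: 0% = DMSO basal and 100% = 10 µM staurosporine.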 The essentials:
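Apoptosis readout in MRC-5 cells: luciferase light generated after caspase 3/7 cleaves a peptide-aminoluciferin substrate, measured post 16 hr compound incubation at 37 °C.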

The nature of experiment [12]: Cellular Toxicity (caspase-3) Mesangial (AID 660).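 Note: cells exposed to compound for 16 h before the caspase read.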 The essentials: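 Caspase 3/7 activation measured by Caspase-Glo 3/7 luminescence (20 min, room temperature) following 16 h exposure of mesangial cells (1000/well); AC50 from Hill-equation fit, normalized to DMSO and 100 uM tamoxifen.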
Experiment [13] in a line: Cellular Toxicity (caspase-3) SK-N-SH (AID 661).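 Note: 0% = DMSO basal and 100% = 10 µM staurosporine.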 In outline: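 Caspase 3/7 activation was read by luminogenic substrate cleavage after 16 hour treatment of SK-N-SH cells. Signal was scaled between DMSO and 10 uM staurosporine, and concentration-response data were fitted with the Hill equation for AC50.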
Experiment [14] can be described thus: Cellular Toxicity (caspase-3) H-4-II-E (AID 663).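 Note: cells exposed to compound for 16 hr before readout.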 In outline:
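Caspase 3/7 activation measured in H-4-II-E cells in complete culture medium after 16 hr treatment at 37 °C, using luciferase-coupled substrate readout; AC50 values come from Hill-equation fits of normalized concentration-response data.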

The nature of experiment [15]: Cellular Toxicity (caspase-3) Hek293 (AID 664).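 Note: cells exposed to compound for 16 h at 37 °C before readout.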 Conditions: HEK293 caspase-3 activation, DMSO = 0%, 100 µM tamoxifen = 100%; at 92.2 µM (top of the series). In outline: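 Concentration-response qHTS: caspase 3/7 activation measured by luminescent aminoluciferin substrate cleavage after 16 h compound exposure of Hek 293 cells. AC50 from Hill equation, with DMSO as basal and 100 uM tamoxifen as 100%.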

Experiment [16] in a line: Cellular Toxicity (caspase-3) N2a (AID 665).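 Note: compound exposure lasted 16 h at 37 °C before readout.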 The essentials: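 Caspase-3/7 activation measured as luminescence from Caspase-Glo reagent (1 h, room temperature) after 16 h compound exposure of mouse N2a cells. AC50 values from Hill-equation concentration-response, scaled between DMSO and 10 uM staurosporine.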
Experiment [17] can be described thus: Cellular Toxicity (caspase-3) NIH 3T3 (AID 666).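 Note: caspase signal read after 16 h compound exposure.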 The essentials: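 Caspase-Glo 3/7 luminescence reported caspase activation in 1000 NIH 3T3 cells/well after 16 h compound exposure at 37 C. DMSO set basal and 100 uM tamoxifen set 100% stimulation; concentration-response modeled with the Hill equation for AC50.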
The nature of experiment [18]: Cellular Toxicity (caspase-3) Renal Proximal Tubule (AID 667).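 Note: cells exposed to compound for 16 hours at 37 °C before detection; 0% = DMSO basal and 100% = 10 µM staurosporine.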 In outline: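 Freshly isolated primary rat kidney proximal tubule cells, 1000/well, treated 16 hr at 37 °C, then Caspase-Glo 3/7 luminescence after 1 hr. Normalized to DMSO and 10 uM staurosporine; AC50 from Hill fit.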
Experiment [19] deals with Cytochrome P450 3A4 (Homo sapiens) (UniProt P08684). Nature of the experiment: qHTS Assay for Inhibitors and Substrates of Cytochrome P450 3A4 (AID 884). Note: nearly all actives have a fitted effect of over 50% in size. Note: potency is the fitted concentration of half-maximal effect. In outline: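 Luminescent readout of luciferin produced by CYP3A4 (20 nM) dealkylation of Luciferin-PPXE, 25 uM (its KM). NADPH-driven reaction ran 60 min at RT after 10 min compound preincubation; data scaled to 57 uM ketoconazole as 100% inhibition.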
Sequence of Cytochrome P450 3A4 (Homo sapiens) (P08684 whole entry, looked up): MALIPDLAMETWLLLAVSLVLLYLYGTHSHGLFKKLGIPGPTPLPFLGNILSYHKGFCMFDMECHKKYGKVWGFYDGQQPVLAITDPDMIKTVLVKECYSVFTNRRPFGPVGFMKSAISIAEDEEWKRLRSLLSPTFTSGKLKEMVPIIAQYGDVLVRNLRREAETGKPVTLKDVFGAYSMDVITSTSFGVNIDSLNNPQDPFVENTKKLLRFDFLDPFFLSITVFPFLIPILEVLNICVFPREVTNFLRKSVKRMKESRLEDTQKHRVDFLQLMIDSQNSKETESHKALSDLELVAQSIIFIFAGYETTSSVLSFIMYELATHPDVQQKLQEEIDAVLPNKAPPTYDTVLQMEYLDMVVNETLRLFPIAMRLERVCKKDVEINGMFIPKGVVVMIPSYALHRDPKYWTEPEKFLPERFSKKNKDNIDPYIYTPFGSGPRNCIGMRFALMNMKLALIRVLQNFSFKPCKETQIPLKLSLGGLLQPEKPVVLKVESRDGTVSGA

Sequence of Cytochrome P450 2C9 (Homo sapiens) (P11712 whole entry, looked up): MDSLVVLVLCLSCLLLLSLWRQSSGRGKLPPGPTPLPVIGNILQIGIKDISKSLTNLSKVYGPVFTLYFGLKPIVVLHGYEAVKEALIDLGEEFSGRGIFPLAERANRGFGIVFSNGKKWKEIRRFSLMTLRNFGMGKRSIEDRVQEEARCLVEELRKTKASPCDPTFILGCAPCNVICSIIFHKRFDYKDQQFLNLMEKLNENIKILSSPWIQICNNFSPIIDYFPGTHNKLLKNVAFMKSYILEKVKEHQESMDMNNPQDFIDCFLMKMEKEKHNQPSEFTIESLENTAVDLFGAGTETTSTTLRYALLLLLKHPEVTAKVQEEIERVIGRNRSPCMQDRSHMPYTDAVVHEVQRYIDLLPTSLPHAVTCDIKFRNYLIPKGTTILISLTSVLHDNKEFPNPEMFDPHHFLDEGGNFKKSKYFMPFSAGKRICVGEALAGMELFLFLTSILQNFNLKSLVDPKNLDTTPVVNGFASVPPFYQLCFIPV
Sequence of Cytochrome P450 2D6 (Homo sapiens) (P10635 whole entry, looked up): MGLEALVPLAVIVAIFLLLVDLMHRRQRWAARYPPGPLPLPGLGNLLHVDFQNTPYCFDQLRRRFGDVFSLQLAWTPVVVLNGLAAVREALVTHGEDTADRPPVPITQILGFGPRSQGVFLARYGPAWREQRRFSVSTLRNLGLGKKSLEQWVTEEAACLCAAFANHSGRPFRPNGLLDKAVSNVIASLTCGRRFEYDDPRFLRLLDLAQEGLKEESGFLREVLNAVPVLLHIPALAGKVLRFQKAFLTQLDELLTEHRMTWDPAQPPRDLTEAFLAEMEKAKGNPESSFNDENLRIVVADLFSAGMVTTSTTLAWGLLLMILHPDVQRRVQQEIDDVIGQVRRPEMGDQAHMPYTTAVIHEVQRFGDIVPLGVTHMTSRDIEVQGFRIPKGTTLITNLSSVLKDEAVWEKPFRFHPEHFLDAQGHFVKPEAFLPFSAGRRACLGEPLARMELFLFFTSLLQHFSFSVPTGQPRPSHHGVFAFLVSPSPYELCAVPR
Sequence of Guanine nucleotide-binding protein G(i) subunit alpha-1 (Homo sapiens) (P63096 whole entry, looked up): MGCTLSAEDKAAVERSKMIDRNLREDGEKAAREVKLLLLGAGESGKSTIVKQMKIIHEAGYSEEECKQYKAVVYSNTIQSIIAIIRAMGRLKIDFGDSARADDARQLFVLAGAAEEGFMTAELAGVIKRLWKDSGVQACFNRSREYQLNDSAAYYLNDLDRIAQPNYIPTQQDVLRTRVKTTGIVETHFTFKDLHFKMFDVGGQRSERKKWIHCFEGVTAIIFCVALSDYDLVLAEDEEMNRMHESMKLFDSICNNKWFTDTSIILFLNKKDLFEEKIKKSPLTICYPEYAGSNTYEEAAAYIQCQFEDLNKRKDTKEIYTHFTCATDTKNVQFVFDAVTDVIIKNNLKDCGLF

For the molecule `CNC[C@H](O)c1ccc(O)c(O)c1`, the outcome in experiment [1] was inactive.
As for `CC1(C)NC(=O)N(c2ccc([N+](=O)[O-])c(C(F)(F)F)c2)C1=O`, the outcome in experiment [1] and in [2] was inactive. The Potency result in experiment [3] and in experiment [4] was “inactive” throughout.
As to `Cc1nc2n(c(=O)c1CCN1CCC(c3noc4cc(F)ccc34)CC1)CCCC2`, the outcome in experiment [1] and in experiment [5] was inactive. For the same molecule, the Potency in experiment [3] was 7.94 µM (active). Moreover, in [6], the Potency result was “inactive”.
Consider `Cc1ccc(C)c(OCCCC(C)(C)C(=O)O)c1`, for which the Potency entry in experiment [7], in experiment [19] and in experiment [4] was “inactive” in each case. Besides, the outcome in experiment [8], in experiment [9], in experiment [10], in [11], in experiment [12] and in experiment [13] was inactive. For the same molecule, the call in [14], in [16], in experiment [17] and in experiment [18] was inactive. The caspase-3 activation in experiment [15] is -2.65% (inactive). Also, in experiment [5], the Potency is 6.31 µM (active).
Turning to `CCCCC(CC)COC(=O)C(C#N)=C(c1ccccc1)c1ccccc1` (stereo unspecified), the Potency result in experiment [7] and in experiment [19] was “inactive” throughout. In addition, the result in [8], in experiment [9], in [10], in experiment [11], in [12] and in [13] was inactive. Besides, the molecule was called inactive in experiment [14], in [16], in experiment [17] and in experiment [18]. Besides, the caspase-3 activation in experiment [15] is 2.23% (inactive).
With `CCCc1cc(=O)[nH]c(=S)[nH]1`, the Potency entry in experiment [7], in experiment [19] and in experiment [4] was “inactive” each time. For the same molecule, the outcome in experiment [8], in [9], in [10], in experiment [11], in [12] and in experiment [13] was inactive. Further, the outcome in experiment [14], in experiment [16], in experiment [17] and in experiment [18] was inactive. Moreover, the caspase-3 activation in experiment [15] is 1.8% (inactive).
As for `O=c1cc(N2CCOCC2)oc2c(-c3ccccc3)cccc12`, the molecule was classed as inactive in experiment [1] and in experiment [2].
Take `Cc1cccc(C#Cc2ccccc2)n1`: the call in experiment [1] and in experiment [2] was inactive. Further, the Potency entry in experiment [5] is “inactive and 10 µM (active)”.
In the case of `Oc1ccc(-c2nc(-c3ccc(F)cc3)c(-c3ccncc3)[nH]2)cc1`, the molecule was classed as inactive in experiment [1]. The Potency in [5] was 7.94 µM (active); in experiment [3], 12.6 µM (active) and 5.01 µM (active).
For `COc1ccccc1N1CCN(CCN(C(=O)C2CCCCC2)c2ccccn2)CC1`, the call in [1] and in experiment [2] was inactive. The Potency in experiment [19] is 3.98 µM (active). Further, in [6], the Potency result is “inactive”.
With `CC(=O)Nc1ccc(O)cc1`, the Potency entry in experiment [7] is “inactive”. In addition, the molecule was called inactive in [8], in experiment [9], in experiment [10], in experiment [11], in [12] and in [13]. The molecule was called inactive in experiment [14], in experiment [16], in experiment [17], in experiment [18], in experiment [5] and in experiment [3]. For the same molecule, the caspase-3 activation in experiment [15] was -1.09% (inactive).
`O=c1c(O)c(-c2ccc(O)cc2O)oc2cc(O)cc(O)c12`: in [1], the result was inactive. For the same molecule, the Potency in [5] is 10 µM (active). For the same molecule, the Potency entry in experiment [3] and in experiment [4] was “inactive” throughout.

For the origin of these results see PubChem BioAssay (NCATS).
